Assay results as given in PubChem BioAssay (EPA / NIEHS).
Inconclusive results are not listed. Activity calls are given as the source filed them. How the source made its calls: active means hit-call score of the fitted dose curve at least 0.9, where 1 is the maximum; inconclusive means response in the unintended direction; inactive means score below 0.9.

Legend:
[1] = target: human Opioid Receptor Mu (Opiate Mu), OPRM1 (gene 4988) (UniProt P35372); experiment: NVS_GPCR_hOpiate_mu: NovaScreen (NVS) G Protein-Coupled Receptor Assay for human Opioid Receptor Mu (Opiate Mu) (AID 2283290);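 further: hits lower bound tracer signal versus DMSO meaning displacement of the ligand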
Outline: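 CHO-derived receptor protein, cell-free; radioligand displacement, filtration + scintillation counting, read at 2.5 h. DMSO = negative control/baseline. Primary: 25 uM single conc, duplicate; secondary: concentration series.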

[2] = target: rat Thyrotropin Releasing Hormone Receptor (TRH), Trhr (gene 25570) (UniProt Q01717); experiment: NVS_GPCR_rTRH: NovaScreen (NVS) G Protein-Coupled Receptor Assay for rat Thyrotropin Releasing Hormone Receptor (TRH) (AID 2283329);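 further: hit means lower bound tracer signal versus DMSO baseline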
Outline: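 Rat forebrain membrane prep, radioligand displacement, filter scintillation readout at 4 h. Single conc 25 uM, duplicate; actives retested as concentration series. DMSO = negative control/baseline.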

[3] = target: human Adenosine A1 Receptor (AdoRA1), ADORA1 (gene 134) (UniProt P30542); experiment: NVS_GPCR_hAdoRA1: NovaScreen (NVS) G Protein-Coupled Receptor Assay for human Adenosine A1 Receptor (AdoRA1) (AID 2283254)
Outline: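 Hum. cortical membranes + radioligand, cmpd 1 h; filtration, scintillation count. Readout = decrease vs DMSO. Primary 25 uM dup; hits → conc. series.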

[4] = target: Muscarinic acetylcholine receptor M2 (Homo sapiens) (UniProt P08172); experiment: NVS_GPCR_hM2: NovaScreen (NVS) G Protein-Coupled Receptor Assay for human Muscarinic, M2 Receptor (AID 2283273)
Outline: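 Radioligand displacement on human M2 receptor membranes from CHO cells, 1 h incubation, filtration with scintillation counting. Primary screen in duplicate at 25 uM; actives retested in concentration series; loss of signal fitted versus DMSO.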

[5] = target: human Thromboxane A2 Receptor (TXA2), TBXA2R (gene 6915) (UniProt P21731); experiment: NVS_GPCR_hTXA2: NovaScreen (NVS) G Protein-Coupled Receptor Assay for human Thromboxane A2 Receptor (TXA2) (AID 2283282);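 further: actives reduce bound radioligand signal relative to DMSO baseline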
Outline: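 Biochem binding, human platelets, cell-free; competitive radioligand displacement; 1 h; filter radiodetection. 25 uM duplicate primary, conc. series secondary; DMSO neg. ctrl.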

[6] = target: Sodium channel protein type 1 subunit alpha (Rattus norvegicus) (UniProt P04774); experiment: NVS_IC_rNaCh_site2: NovaScreen (NVS) Ion Channel Assay for rat Sodium Channel, Site 2 (NaCh) (AID 2283322);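 further: hit means loss of radioligand binding signal relative to DMSO so AC50 marks displacement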
Outline: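 Membranes: rat forebrain. Format: competitive radioligand displacement, filter separation, scintillation readout, 1 h exposure. Primary screen in duplicate at 25 uM; actives retested in concentration series.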

[7] = target: human Neurokinin, NK2 Receptor, TACR2 (gene 6865) (UniProt P21452); experiment: NVS_GPCR_hNK2: NovaScreen (NVS) G Protein-Coupled Receptor Assay for human Neurokinin, NK2 Receptor (AID 2283278);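 further: actives reduce bound radioligand signal relative to DMSO baseline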
Protocol: NVS_GPCR_hNK2 is a biochemical, single-readout assay that uses extracted gene-proteins from CHO in a cell-free assay. Measurements were taken 4 hours after chemical dosing in a 96-well plate.NVS_GPCR_hNK2 is one of one assay component(s) measured or calculated from the NVS_GPCR_hNK2 assay. It is designed to make measurements of radioligand binding, a form of binding reporter, as detected with scintillation counting signals by Filter-based radiodetection technology.Data from the assay component NVS_GPCR_hNK2 was analyzed into 1 assay endpoint. This assay endpoint, NVS_GPCR_hNK2, was analyzed in the positive analysis fitting direction relative to DMSO as the negative control and baseline of activity. Using a type of binding reporter, loss-of-signal activity can be used to understand changes in the binding as they relate to the gene TACR2. Furthermore, this assay endpoint can be referred to as a primary readout, because the performed assay has only produced 1 assay endpoint. To generalize the intended target to other relatable targets, this assay endpoint is annotated to the gpcr intended target family, where the subfamily is rhodopsin-like receptor.
Binding assays used specific radioligands (tritiated, iodinated) with non-radioactive competitive displacement ligands in agonist or antagonist protocols (as indicated) and various reference compounds and inhibitors to titrate specific binding to receptors and transporters. Most enzyme assays (CYPs, kinases, phosphatases, proteases, HDACs) used recombinant protein and specific substrates (fluorescence mostly, some colorimetric and radioactive) and inhibitors, followed by a biochemical separation of substrate and product. All assays for the biochemical HTS were initially run in duplicate at a single concentration (10 uM for CYP450 assays and 25 uM for all others). […] Each assay was run with positive and negative controls, and concurrent controls on every plate. […]

[8] = target: D(1A) dopamine receptor (Homo sapiens) (UniProt P21728); experiment: NVS_GPCR_hDRD1: NovaScreen (NVS) G Protein-Coupled Receptor Assay for human Dopamine Receptor D1 (DRD1) (AID 2283269)
Outline: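 HEK293-derived receptor preparation; radioligand competitive displacement; 1 h; filtration + scintillation counting. DMSO = negative control/baseline. Primary: 25 uM, duplicate; secondary: concentration–response for actives.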

[9] = target: rat Adrenergic Receptor, Alpha 2 (Adra2), Non-selective Binding, Adra2a (gene 25083) (UniProt P22909); experiment: NVS_GPCR_rAdra2_NonSelective: NovaScreen (NVS) G Protein-Coupled Receptor Assay for rat Adrenergic Receptor, Alpha 2 (Adra2), Non-selective Binding (AID 2283299)
Outline: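 Rat cortical membranes, radioligand competitive displacement read by filter-based scintillation counting 1.25 hours after dosing. Primary screen in duplicate at 25 uM; actives followed up in concentration series.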

[10] = target: human Adenosine A2a Receptor (AdoRA2a), ADORA2A (gene 135) (UniProt P29274); experiment: NVS_GPCR_hAdoRA2a: NovaScreen (NVS) G Protein-Coupled Receptor Assay for human Adenosine A2a Receptor (AdoRA2a) (AID 2283256)
Outline: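 Radioligand displacement on HEK293-derived membrane protein, cell-free; filter-based scintillation counting 1.5 hours after dosing, loss of signal vs DMSO. Single-point duplicate screen at 25 uM, actives retested in concentration series.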

Sequence of human Opioid Receptor Mu (Opiate Mu), OPRM1 (gene 4988) (P35372 whole entry, looked up): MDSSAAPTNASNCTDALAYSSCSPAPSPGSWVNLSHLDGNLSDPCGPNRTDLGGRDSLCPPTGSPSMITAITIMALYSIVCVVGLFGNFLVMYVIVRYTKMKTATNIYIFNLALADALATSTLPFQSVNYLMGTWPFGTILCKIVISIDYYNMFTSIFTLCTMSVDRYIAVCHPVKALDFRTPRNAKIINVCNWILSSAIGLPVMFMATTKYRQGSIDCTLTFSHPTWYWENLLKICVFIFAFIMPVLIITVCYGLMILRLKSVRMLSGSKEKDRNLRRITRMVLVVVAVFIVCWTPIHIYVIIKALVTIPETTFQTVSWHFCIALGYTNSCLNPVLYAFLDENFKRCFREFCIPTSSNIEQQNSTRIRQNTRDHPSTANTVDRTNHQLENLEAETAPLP
Sequence of rat Thyrotropin Releasing Hormone Receptor (TRH), Trhr (gene 25570) (Q01717 whole entry, looked up): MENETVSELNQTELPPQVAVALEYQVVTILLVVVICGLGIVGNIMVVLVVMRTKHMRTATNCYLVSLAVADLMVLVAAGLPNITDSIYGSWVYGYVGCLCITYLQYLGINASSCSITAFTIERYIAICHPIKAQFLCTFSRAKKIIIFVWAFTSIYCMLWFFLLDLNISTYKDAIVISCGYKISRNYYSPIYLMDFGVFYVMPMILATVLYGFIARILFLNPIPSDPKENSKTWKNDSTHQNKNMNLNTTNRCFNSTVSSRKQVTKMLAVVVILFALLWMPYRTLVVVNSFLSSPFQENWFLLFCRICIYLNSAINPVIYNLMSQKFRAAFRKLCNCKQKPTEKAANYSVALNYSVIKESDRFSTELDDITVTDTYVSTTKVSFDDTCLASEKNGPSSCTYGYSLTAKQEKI
Sequence of human Neurokinin, NK2 Receptor, TACR2 (gene 6865) (P21452 whole entry, looked up): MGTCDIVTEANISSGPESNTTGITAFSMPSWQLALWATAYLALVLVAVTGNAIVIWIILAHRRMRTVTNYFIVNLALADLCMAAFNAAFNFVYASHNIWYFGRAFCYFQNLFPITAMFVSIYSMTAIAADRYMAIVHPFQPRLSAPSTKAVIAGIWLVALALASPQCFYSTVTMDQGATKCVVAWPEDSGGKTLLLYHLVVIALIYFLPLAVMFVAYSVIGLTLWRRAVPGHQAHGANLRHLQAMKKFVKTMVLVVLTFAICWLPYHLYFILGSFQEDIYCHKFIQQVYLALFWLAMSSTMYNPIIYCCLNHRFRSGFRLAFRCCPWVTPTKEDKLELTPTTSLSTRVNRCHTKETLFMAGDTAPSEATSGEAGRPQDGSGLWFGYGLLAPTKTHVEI
Sequence of human Thromboxane A2 Receptor (TXA2), TBXA2R (gene 6915) (P21731 whole entry, looked up): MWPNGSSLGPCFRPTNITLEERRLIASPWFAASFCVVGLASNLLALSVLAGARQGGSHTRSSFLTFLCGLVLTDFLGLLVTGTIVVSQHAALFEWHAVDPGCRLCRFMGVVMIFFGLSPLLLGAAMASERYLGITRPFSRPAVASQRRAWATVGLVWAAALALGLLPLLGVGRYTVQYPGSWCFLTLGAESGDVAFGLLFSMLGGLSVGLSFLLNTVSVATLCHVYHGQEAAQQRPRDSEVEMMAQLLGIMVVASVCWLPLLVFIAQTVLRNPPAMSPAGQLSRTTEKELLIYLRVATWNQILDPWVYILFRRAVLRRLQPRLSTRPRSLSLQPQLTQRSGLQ
Sequence of D(1A) dopamine receptor (Homo sapiens) (P21728 whole entry, looked up): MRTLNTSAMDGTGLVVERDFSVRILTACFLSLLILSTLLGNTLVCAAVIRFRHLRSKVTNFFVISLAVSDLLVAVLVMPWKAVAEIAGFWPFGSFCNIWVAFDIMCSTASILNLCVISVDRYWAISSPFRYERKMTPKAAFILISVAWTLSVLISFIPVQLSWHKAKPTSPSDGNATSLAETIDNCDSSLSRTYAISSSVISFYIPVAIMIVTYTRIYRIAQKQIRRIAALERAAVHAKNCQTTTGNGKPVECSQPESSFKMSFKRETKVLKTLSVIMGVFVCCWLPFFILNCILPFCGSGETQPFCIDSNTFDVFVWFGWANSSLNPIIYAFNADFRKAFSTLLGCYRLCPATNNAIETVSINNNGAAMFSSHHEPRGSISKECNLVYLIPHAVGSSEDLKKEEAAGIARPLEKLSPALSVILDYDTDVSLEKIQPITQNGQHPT
Sequence of Muscarinic acetylcholine receptor M2 (Homo sapiens) (P08172 whole entry, looked up): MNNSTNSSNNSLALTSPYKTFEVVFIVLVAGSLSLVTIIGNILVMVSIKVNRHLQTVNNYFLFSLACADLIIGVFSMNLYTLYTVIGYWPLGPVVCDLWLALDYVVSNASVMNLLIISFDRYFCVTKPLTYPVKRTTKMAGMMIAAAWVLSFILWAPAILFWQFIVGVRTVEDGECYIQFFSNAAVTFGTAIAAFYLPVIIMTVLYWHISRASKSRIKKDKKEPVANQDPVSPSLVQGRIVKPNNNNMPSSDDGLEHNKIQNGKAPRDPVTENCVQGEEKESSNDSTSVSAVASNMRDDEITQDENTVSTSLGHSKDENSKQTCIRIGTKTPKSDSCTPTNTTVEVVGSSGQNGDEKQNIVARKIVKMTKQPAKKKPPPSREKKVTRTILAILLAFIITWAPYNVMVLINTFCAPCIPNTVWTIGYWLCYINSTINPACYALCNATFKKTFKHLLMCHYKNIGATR
Sequence of rat Adrenergic Receptor, Alpha 2 (Adra2), Non-selective Binding, Adra2a (gene 25083) (P22909 whole entry, looked up): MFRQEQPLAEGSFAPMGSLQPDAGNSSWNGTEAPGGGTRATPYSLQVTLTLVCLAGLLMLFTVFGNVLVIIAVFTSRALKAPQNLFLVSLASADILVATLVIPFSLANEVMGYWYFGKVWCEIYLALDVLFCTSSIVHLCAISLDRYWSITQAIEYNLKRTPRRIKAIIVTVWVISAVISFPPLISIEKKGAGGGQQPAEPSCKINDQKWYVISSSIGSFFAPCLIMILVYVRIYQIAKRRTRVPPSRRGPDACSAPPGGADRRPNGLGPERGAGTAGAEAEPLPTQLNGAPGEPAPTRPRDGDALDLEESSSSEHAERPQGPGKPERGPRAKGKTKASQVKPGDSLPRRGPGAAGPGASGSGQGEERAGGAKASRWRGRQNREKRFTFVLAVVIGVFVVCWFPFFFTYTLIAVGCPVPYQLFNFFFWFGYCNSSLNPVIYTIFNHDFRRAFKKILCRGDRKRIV
Sequence of human Adenosine A1 Receptor (AdoRA1), ADORA1 (gene 134) (P30542 whole entry, looked up): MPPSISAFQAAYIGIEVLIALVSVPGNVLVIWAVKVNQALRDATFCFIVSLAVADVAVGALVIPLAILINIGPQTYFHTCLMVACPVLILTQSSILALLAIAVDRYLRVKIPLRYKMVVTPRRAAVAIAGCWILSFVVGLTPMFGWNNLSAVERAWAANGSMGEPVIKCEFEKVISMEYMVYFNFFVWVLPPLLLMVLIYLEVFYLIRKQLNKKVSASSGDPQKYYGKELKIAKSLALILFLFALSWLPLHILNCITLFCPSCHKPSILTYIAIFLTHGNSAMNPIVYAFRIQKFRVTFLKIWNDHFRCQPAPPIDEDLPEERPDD
Sequence of human Adenosine A2a Receptor (AdoRA2a), ADORA2A (gene 135) (P29274 whole entry, looked up): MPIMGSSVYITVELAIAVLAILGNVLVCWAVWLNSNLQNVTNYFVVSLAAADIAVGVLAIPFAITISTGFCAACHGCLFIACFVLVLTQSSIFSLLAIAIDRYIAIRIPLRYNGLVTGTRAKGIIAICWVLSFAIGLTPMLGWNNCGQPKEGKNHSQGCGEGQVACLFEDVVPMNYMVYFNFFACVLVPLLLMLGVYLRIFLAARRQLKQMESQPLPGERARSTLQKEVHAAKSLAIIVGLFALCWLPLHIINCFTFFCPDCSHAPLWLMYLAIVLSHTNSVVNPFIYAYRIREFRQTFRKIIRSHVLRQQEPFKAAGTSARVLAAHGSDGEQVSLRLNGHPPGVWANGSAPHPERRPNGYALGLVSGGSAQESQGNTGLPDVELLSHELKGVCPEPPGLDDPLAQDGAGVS

Question: Which outcome [1] does the source give for `Cc1cc(C)cc(O)c1` here?
Answer: Its outcome is “inactive”.

Question: With `CCCCC(CC)COP(=O)(O)OCC(CC)CCCC` (stereo unspecified) as the molecule, how does the outcome [2] read?
Answer: Its outcome is “inactive”.

Question: For `CCN(CC)c1ccc2c(C)cc(=O)oc2c1`, which outcome [3] is on record?
Answer: The outcome was “inactive”.

Question: What about the AC50 [4] of the same molecule?
Answer: Its AC50 is 10.3 µM (active).

Question: And the AC50 [5]?
Answer: The AC50 was 3.01 µM (active).

Question: Which outcome [6] does the source give for `O[Si](c1ccccc1)(c1ccccc1)c1ccccc1` here?
Answer: Its outcome is “inactive”.

Question: With `C#C[C@]1(O)CC[C@H]2[C@@H]3CCc4cc(OC)ccc4[C@H]3CC[C@@]21C` as the molecule, how does the outcome [1] read?
Answer: Its outcome is “inactive”.

Question: And the outcome [6]?
Answer: The outcome was “inactive”.

Question: What about the outcome [2] of the same molecule?
Answer: Its outcome is “inactive”.

Question: `CCCCCCOC(=O)c1ccccc1` was tested. Which outcome [2] did it give?
Answer: The outcome was “inactive”.

Question: For `C1COCCN1`, which AC50 [5] is on record?
Answer: The AC50 was 6.07 µM (active).

Question: `Nc1ccc([N+](=O)[O-])cc1O` was tested. Which outcome [7] did it give?
Answer: The outcome was “inactive”.

Question: `CO[Si](OC)(c1ccccc1)c1ccccc1` was tested. Which AC50 [8] did it give?
Answer: The AC50 was 45.6 µM (active).

Question: What does the source list for `Oc1ccc(Nc2ccccc2)cc1`?
Answer: outcome [7]: inactive; outcome [9]: inactive

Question: Which results are given for `Nc1ccc(Oc2cccc(Oc3ccc(N)cc3)c2)cc1`?
Answer: outcome [8]: inactive; outcome [5]: inactive; AC50 [6]: 12.1 µM (active)

Question: With `CC(CCl)OP(=O)(OC(C)CCl)OC(C)CCl` (stereo unspecified) as the molecule, how does the outcome [2] read?
Answer: Its outcome is “inactive”.

Question: With `CCCCCCCCCCCCCCCC[N+](C)(C)Cc1ccccc1` as the molecule, how does the AC50 [10] read?
Answer: The AC50 was 16.4 µM (active).

Question: What about the AC50 [8] of the same molecule?
Answer: The AC50 was 1.57 µM (active).

Question: And the AC50 [4]?
Answer: Its AC50 is 0.584 µM (active).

Question: What about the AC50 [7] of the same molecule?
Answer: Its AC50 is 2.11 µM (active).

Question: What about the AC50 [1] of the same molecule?
Answer: The AC50 was 1.44 µM (active).

Question: And the AC50 [9]?
Answer: The AC50 was 38.6 µM (active).

Question: What about the outcome [6] of the same molecule?
Answer: The outcome was “inactive”.
